From article PMC7862700, “An all-to-all approach to the identification of sequence-specific readers for epigenetic DNA modifications on cytosine”

Key:
Assay in all cases: DAPPL (digital affinity profiling via proximity ligation, sequencing); 10 mM Tris-HCl pH 7.5, 50 mM NaCl, 1 mM DTT, 4% glycerol, room temperature, 30 min; GST-TFs on glutathione beads, 16-mer random dsDNA library, 0.1% formaldehyde crosslink after washing; high values mean tight binding
[1] = target: T1, FLI1 (Homo sapiens, UniProt Q01543 1-452); conditions: protein: recombinant; tags: N-terminal GST; dsDNA, one strand shown
T1 sequence: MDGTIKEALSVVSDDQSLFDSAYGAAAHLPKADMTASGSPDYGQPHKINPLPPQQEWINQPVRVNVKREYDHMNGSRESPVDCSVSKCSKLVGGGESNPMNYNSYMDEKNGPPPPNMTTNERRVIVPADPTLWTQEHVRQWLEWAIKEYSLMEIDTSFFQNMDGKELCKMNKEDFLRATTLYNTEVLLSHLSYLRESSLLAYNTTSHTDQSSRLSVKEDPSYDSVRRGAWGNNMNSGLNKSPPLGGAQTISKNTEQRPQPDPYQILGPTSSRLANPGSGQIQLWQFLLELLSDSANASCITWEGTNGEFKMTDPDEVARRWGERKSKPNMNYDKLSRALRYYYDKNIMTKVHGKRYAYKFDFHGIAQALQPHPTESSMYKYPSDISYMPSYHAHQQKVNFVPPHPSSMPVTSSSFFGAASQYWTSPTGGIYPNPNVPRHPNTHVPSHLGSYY
In short: (§1)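 GST fusions of human transcription factors were expressed in yeast and captured with glutathione beads. Once given DNA barcodes and pooled alongside a tag-only sample, they were incubated for 30 min at room temperature with 200 nmole of a random double-stranded 16-mer DNA library in Tris/NaCl/DTT/glycerol buffer, then washed, crosslinked (0.1% formaldehyde), proximity-ligated, PCR-amplified and sequenced on an Illumina NextSeq500. The binding signal of each hexamer is its read frequency for a factor divided by its frequency for the tag-only sample.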

[2] = target: T2, ELK1 (Homo sapiens, UniProt P19419 1-428); conditions: protein: recombinant; tags: N-terminal GST; dsDNA, one strand shown
T2 sequence: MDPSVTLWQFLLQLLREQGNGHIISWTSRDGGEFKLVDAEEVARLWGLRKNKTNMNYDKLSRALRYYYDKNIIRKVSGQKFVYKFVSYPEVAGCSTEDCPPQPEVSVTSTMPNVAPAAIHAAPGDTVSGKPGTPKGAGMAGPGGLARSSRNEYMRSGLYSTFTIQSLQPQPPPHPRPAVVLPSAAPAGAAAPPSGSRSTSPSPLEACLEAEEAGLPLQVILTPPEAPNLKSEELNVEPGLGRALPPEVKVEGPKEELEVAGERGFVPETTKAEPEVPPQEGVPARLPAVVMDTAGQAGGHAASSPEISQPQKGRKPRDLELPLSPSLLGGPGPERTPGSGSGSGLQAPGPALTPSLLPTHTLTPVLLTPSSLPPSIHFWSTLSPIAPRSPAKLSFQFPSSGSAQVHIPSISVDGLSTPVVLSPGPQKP
In short: as §1

[3] = target: T3, GABPA (Homo sapiens, UniProt Q06546 1-454); conditions: protein: recombinant; tags: N-terminal GST; dsDNA, one strand shown
T3 sequence: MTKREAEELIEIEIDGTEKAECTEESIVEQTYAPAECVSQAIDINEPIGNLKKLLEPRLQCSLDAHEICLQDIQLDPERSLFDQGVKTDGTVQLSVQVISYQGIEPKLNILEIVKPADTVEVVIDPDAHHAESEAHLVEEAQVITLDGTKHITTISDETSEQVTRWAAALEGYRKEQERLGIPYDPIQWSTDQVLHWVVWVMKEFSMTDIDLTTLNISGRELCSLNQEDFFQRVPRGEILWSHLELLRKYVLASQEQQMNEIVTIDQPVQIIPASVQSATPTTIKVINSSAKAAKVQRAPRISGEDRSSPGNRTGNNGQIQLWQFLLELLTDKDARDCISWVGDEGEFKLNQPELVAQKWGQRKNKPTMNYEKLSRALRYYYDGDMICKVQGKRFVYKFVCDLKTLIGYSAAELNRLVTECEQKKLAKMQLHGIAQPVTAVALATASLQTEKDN
In short: as §1

[4] = target: T4, ERG (Homo sapiens, UniProt P11308 1-479); conditions: protein: recombinant; tags: N-terminal GST; dsDNA, one strand shown
T4 sequence: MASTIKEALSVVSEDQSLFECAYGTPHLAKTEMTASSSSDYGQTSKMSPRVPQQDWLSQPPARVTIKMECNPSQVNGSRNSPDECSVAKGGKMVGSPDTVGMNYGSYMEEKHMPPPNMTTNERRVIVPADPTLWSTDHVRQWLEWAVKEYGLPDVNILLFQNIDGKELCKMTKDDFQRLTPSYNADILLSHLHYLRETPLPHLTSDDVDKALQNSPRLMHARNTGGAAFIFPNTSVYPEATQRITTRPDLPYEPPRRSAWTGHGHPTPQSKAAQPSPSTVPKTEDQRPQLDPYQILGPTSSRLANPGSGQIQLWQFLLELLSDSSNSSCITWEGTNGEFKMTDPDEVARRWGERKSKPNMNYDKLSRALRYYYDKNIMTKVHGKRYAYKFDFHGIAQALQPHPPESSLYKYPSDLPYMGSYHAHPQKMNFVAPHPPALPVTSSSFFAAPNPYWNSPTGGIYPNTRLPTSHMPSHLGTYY
In short: as §1

[5] = target: ELF1 (Homo sapiens, UniProt P32519 1-619); conditions: protein: recombinant; tags: N-terminal GST; dsDNA, one strand shown
In short: as §1

[6] = target: T5, EHF (Homo sapiens, UniProt Q9NZC4 1-300); conditions: protein: recombinant; tags: N-terminal GST; dsDNA, one strand shown
T5 sequence: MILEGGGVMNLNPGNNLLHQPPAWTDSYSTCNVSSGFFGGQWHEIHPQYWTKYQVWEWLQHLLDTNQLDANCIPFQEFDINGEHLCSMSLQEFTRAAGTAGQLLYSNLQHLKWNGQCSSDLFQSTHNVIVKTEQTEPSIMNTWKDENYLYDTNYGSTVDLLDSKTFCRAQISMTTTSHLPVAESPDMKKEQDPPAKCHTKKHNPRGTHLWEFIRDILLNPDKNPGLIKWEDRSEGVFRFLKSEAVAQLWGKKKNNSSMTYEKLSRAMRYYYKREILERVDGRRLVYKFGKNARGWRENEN
In short: as §1

[7] = target: SPI1 (Homo sapiens, UniProt P17947 1-270); conditions: protein: recombinant; tags: N-terminal GST; dsDNA, one strand shown
In short: as §1

[8] = target: SPIB (Homo sapiens, UniProt Q01892 1-262); conditions: protein: recombinant; tags: N-terminal GST; dsDNA, one strand shown
In short: as §1

[9] = target: T6, ELK3 (Homo sapiens, UniProt P41970 1-407); conditions: protein: recombinant; tags: N-terminal GST; dsDNA, one strand shown
T6 sequence: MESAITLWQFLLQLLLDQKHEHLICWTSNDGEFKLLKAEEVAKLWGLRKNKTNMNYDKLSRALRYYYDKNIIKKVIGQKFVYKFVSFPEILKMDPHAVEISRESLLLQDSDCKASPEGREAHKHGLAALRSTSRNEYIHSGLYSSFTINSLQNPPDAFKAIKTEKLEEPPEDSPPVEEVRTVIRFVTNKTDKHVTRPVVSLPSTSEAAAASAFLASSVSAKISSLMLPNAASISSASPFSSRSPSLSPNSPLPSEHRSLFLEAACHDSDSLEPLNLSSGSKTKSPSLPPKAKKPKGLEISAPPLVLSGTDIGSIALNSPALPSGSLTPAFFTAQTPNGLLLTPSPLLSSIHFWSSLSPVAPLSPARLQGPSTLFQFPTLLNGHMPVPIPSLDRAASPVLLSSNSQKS
In short: as §1

[10] = target: T7, FEV (Homo sapiens, UniProt Q99581 1-238); conditions: protein: recombinant; tags: N-terminal GST; dsDNA, one strand shown
T7 sequence: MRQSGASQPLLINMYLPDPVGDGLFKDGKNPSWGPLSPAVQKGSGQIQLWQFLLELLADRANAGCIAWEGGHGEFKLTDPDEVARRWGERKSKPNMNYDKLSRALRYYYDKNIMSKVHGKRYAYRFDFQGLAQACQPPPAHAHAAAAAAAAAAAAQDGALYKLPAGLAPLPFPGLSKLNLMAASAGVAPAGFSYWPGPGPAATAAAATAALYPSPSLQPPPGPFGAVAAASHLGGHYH
In short: as §1

[11] = target: ETV5 (Homo sapiens, UniProt P41161 1-510); conditions: protein: recombinant; tags: N-terminal GST; dsDNA, one strand shown
In short: as §1

[12] = target: HSF1 (Homo sapiens, UniProt Q00613 1-529); conditions: protein: recombinant; tags: N-terminal GST; chain copies: 3; dsDNA, one strand shown
In short: as §1

[13] = target: T8, SPIC (Homo sapiens, UniProt Q8N5J4 1-248); conditions: protein: recombinant; tags: N-terminal GST; dsDNA, one strand shown
T8 sequence: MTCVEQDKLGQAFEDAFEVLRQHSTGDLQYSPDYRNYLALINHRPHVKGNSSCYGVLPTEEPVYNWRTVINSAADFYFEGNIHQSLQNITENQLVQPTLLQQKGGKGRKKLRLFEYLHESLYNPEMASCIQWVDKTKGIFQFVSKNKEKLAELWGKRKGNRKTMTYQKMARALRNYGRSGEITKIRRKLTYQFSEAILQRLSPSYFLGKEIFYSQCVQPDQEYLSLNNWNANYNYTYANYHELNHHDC
In short: as §1

[14] = target: ELF4 (Homo sapiens, UniProt Q99607 1-663); conditions: protein: recombinant; tags: N-terminal GST; dsDNA, one strand shown
In short: as §1

[15] = target: T9, ELK4 (Homo sapiens, UniProt P28324-2 1-405); conditions: protein: recombinant; tags: N-terminal GST; dsDNA, one strand shown
T9 sequence: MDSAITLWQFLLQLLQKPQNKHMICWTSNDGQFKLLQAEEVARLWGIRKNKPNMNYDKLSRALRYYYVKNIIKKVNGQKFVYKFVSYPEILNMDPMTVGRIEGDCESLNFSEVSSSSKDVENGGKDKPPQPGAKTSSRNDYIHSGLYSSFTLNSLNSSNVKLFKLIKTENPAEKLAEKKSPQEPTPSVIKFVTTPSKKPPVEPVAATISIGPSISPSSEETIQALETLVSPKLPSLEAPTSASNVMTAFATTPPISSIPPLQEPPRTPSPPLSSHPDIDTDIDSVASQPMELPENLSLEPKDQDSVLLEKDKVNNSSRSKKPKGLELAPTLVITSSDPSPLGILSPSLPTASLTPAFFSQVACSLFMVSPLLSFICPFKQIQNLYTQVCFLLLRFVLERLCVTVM
In short: as §1

[16] = target: T10, ETV2 (Homo sapiens, UniProt O00321 1-342); conditions: protein: recombinant; tags: N-terminal GST; dsDNA, one strand shown
T10 sequence: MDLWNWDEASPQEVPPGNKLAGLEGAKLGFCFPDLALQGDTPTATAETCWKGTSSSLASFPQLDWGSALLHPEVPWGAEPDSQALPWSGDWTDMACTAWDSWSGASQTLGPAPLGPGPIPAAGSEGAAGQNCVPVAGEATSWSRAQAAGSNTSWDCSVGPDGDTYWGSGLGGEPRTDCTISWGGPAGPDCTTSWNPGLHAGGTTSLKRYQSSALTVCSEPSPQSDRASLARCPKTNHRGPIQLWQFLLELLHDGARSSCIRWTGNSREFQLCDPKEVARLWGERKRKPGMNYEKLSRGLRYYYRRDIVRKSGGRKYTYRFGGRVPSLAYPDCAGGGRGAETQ
In short: as §1

[17] = target: T11, ELF3 (Homo sapiens, UniProt P78545 1-371); conditions: protein: recombinant; tags: N-terminal GST; dsDNA, one strand shown
T11 sequence: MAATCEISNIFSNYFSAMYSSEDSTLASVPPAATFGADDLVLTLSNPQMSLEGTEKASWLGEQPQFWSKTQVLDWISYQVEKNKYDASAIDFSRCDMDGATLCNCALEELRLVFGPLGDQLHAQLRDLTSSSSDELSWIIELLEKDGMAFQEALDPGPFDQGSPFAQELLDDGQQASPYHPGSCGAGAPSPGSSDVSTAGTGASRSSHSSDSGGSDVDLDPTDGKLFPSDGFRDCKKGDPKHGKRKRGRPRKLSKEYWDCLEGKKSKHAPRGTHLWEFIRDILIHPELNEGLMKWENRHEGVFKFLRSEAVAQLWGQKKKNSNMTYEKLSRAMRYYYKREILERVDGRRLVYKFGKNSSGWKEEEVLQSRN
In short: as §1

[18] = target: CRX (Homo sapiens, UniProt O43186 1-299); conditions: protein: recombinant; tags: N-terminal GST; dsDNA, one strand shown
In short: as §1

[19] = target: ETV1 (Homo sapiens, UniProt P50549 1-477); conditions: protein: recombinant; tags: N-terminal GST; dsDNA, one strand shown
In short: as §1

SPIB, sequence (Q01892 whole entry): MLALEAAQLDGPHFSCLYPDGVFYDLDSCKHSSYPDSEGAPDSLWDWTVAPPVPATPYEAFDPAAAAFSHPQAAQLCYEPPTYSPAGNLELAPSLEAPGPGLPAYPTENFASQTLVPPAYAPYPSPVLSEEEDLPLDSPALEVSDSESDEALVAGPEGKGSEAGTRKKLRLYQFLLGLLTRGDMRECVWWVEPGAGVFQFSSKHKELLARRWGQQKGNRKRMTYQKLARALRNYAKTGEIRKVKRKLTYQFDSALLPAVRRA
ELF4, sequence (Q99607 whole entry): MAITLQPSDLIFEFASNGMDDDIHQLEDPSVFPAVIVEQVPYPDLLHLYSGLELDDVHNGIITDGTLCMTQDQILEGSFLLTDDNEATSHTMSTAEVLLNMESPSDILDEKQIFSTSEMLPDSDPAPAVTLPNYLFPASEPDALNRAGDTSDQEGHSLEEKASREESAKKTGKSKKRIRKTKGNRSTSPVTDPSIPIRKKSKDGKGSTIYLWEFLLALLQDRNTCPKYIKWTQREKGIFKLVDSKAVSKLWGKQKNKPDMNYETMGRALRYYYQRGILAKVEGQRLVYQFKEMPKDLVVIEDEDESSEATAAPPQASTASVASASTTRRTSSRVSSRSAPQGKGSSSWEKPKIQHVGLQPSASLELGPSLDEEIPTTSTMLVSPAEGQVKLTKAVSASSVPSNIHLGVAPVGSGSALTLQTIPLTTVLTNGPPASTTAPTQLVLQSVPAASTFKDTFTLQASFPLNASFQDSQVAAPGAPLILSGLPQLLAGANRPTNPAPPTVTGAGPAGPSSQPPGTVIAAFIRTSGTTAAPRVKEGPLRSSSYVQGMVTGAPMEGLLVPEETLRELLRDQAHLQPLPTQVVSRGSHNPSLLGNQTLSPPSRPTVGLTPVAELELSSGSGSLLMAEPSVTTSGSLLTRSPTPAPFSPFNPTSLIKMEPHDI
HSF1, sequence (Q00613 whole entry): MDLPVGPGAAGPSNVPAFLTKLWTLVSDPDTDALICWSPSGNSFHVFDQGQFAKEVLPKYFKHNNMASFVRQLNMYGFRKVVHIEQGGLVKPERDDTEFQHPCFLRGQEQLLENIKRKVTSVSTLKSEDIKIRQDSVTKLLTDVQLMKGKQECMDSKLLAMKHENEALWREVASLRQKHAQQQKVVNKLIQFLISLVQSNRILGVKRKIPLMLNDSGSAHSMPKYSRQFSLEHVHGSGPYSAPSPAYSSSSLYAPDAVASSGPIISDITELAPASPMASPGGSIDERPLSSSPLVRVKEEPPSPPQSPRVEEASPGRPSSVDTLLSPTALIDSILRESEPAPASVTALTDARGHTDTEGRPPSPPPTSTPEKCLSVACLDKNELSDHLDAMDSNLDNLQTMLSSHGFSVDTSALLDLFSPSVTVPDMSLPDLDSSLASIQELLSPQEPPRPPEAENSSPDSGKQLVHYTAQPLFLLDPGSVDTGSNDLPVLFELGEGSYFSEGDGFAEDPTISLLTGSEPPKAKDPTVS
ETV5, sequence (P41161 whole entry): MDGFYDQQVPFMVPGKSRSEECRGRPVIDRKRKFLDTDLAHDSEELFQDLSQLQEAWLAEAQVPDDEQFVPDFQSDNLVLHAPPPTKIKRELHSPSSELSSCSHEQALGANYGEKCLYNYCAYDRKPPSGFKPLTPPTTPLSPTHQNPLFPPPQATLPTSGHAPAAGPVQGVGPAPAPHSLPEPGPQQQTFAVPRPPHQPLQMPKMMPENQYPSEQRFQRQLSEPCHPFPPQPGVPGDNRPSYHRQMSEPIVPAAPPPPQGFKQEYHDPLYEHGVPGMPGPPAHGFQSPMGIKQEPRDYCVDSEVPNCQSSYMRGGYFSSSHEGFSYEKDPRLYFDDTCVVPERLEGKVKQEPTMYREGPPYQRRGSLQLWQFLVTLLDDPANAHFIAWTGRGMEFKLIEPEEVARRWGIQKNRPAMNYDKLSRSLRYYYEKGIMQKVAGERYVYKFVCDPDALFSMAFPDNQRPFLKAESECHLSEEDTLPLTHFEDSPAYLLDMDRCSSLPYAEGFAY
ETV1, sequence (P50549 whole entry): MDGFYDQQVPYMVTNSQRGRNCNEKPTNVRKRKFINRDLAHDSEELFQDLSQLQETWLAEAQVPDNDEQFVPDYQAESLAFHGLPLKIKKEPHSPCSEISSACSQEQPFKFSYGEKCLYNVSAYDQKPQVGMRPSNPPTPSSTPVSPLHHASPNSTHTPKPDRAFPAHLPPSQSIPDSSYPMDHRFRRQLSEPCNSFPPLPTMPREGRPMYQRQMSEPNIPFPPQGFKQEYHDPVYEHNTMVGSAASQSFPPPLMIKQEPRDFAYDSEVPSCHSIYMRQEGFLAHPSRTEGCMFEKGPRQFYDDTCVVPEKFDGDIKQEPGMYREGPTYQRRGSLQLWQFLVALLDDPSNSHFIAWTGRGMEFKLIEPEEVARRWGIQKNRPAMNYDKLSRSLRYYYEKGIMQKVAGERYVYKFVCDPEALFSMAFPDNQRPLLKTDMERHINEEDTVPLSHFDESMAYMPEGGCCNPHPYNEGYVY
ELF1, sequence (P32519 whole entry): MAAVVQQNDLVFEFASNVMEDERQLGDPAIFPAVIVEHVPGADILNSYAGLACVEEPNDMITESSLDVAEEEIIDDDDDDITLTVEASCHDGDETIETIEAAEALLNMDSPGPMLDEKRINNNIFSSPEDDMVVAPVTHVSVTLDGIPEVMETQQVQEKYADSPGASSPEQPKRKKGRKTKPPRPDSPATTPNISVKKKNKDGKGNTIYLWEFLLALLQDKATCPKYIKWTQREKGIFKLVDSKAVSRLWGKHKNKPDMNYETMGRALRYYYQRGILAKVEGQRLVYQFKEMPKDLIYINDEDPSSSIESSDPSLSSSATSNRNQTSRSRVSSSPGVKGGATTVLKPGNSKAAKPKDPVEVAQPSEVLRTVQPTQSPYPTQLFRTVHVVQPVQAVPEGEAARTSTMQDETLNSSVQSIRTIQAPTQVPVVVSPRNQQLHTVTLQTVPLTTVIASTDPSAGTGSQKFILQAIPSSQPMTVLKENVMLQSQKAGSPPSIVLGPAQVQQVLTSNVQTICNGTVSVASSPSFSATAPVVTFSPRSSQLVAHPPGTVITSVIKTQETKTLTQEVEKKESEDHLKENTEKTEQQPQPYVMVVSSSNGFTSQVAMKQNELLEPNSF
CRX, sequence (O43186 whole entry): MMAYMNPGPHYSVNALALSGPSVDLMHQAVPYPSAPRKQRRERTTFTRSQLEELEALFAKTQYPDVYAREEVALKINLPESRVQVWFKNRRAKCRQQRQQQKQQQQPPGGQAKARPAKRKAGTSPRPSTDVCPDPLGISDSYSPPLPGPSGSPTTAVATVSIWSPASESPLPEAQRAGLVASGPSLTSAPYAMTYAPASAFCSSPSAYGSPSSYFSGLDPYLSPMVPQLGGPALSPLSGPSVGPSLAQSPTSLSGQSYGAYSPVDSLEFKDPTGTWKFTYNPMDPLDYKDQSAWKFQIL

TTGCAT
binding signal [1]: 1.5 fold enrichment (6-mer frequency, TF over GST control)
binding signal [2]: 1.43 fold enrichment (6-mer frequency, TF over GST control)
binding signal [3]: 1.52 fold enrichment (6-mer frequency, TF over GST control)
binding signal [4]: 1.37 fold enrichment (6-mer frequency, TF over GST control)
binding signal [5]: 1.39 fold enrichment (6-mer frequency, TF over GST control)
binding signal [6]: 1.4 fold enrichment (6-mer frequency, TF over GST control)
binding signal [7]: 1.44 fold enrichment (6-mer frequency, TF over GST control)
binding signal [8]: 1.38 fold enrichment (6-mer frequency, TF over GST control)
binding signal [9]: 1.42 fold enrichment (6-mer frequency, TF over GST control)
binding signal [10]: 1.35 fold enrichment (6-mer frequency, TF over GST control)
binding signal [11]: 1.39 fold enrichment (6-mer frequency, TF over GST control)
binding signal [12]: 1.3 fold enrichment (6-mer frequency, TF over GST control)
binding signal [13]: 1.59 fold enrichment (6-mer frequency, TF over GST control)
binding signal [14]: 1.4 fold enrichment (6-mer frequency, TF over GST control)
binding signal [15]: 1.31 fold enrichment (6-mer frequency, TF over GST control)
binding signal [16]: 1.53 fold enrichment (6-mer frequency, TF over GST control)
binding signal [17]: 1.38 fold enrichment (6-mer frequency, TF over GST control)
binding signal [18]: 1.33 fold enrichment (6-mer frequency, TF over GST control)
binding signal [19]: 1.5 fold enrichment (6-mer frequency, TF over GST control)
